Measurements: PubChem BioAssay AID1159580 (chemical genetic matrix, 2015)
Values joined by “and” are separate entries in the source; they are usually repeats but may differ in a detail not shown here. Equal values may be shown once. Out of some 5,500 compounds screened, about 2,000 (36%) were called active. Inconclusive results (about 18%) are left out. Cut-off read from the data, not from the text of the source: active = normalized growth mostly below about 0.91 (no sharp cut-off); inconclusive = no clear call, values can overlap the other calls; inactive = mostly above about 0.92. The list shows a part of the results.

Assay: chemical genetic growth profiling, strain panel (AID 1159580);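 note: tested at 20 µM; growth read once vehicle control cultures reached saturation at 30 °C; 1 = growth at the plate median or of vehicle wells; lower values mean less growth of the strain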
Conditions: S. cerevisiae deletion strains, growth OD

Measured: normalized growth

CCN(CC)Cc1ccc(Nc2ccnc3cc(Cl)ccc23)cc1O
inactive: locus YAL021C, strain ccr4, active compounds read low 0.986 | locus YAL026C, strain drs2, active compounds read low 1.03 | locus YAL030W, strain snc1, active compounds read low 1 | locus YBL061C, strain skt5, active compounds read low 1.03 | locus YBR009C, strain hhf1, active compounds read low 0.96 | locus YBR021W, strain FUR4, active compounds read low 0.995 | locus YBR023C, strain chs3, active compounds read low 1.03 | locus YBR171W, strain sec66, active compounds read low 1.05 | locus YBR229C, strain ROT2, active compounds read low 1 | locus YBR231C, strain swc5, active compounds read low 0.989 | locus YBR279W, strain paf1, active compounds read low 1.01 | locus YCL011C, strain gbp2, active compounds read low 1 | locus YCL016C, strain dcc1, active compounds read low 1.02 | locus YCL029C, strain bik1, active compounds read low 1 | locus YCL061C, strain MRC1, active compounds read low 1.01 | locus YCL069W, strain vba3, active compounds read low 1.02 | locus YCR088W, strain abp1, active compounds read low 1.03 | locus YDL005C, strain med2, active compounds read low 1.04 | locus YDL035C, strain GPR1, active compounds read low 1.01 | locus YDL040C, strain nat1, active compounds read low 1 | locus YDL074C, strain BRE1, active compounds read low 1 | locus YDL101C, strain DUN1, active compounds read low 1.01 | locus YDL185W, strain tfp1, active compounds read low 0.997 | locus YDL192W, strain arf1, active compounds read low 0.999 | locus YDR001C, strain nth1, active compounds read low 1.03 | locus YDR069C, strain doa4, active compounds read low 1.01 | locus YDR101C, strain arx1, active compounds read low 0.988 | locus YDR137W, strain rgp1, active compounds read low 1.07 | locus YDR150W, strain NUM1, active compounds read low 1.01 | locus YDR159W, strain sac3, active compounds read low 0.941 | locus YDR162C, strain NBP2, active compounds read low 1.02 | locus YDR195W, strain ref2 0.971 | locus YDR297W, strain sur2, active compounds read low 1.02 | locus YDR318W, strain mcm21, active compounds read low 1 | locus YDR334W, strain swr1, active compounds read low 1.02 | locus YDR335W, strain msn5, active compounds read low 1.03 | locus YDR388W, active compounds read low 0.998 | locus YDR502C, strain sam2, active compounds read low 0.997 | locus YEL003W, strain gim4, active compounds read low 1.01 | locus YEL037C, strain rad23, active compounds read low 1.03 | locus YEL061C, strain CIN8 (second series), active compounds read low 1.01 | locus YEL061C, strain CIN8, active compounds read low 1 | locus YER015W, strain faa2, active compounds read low 1 | locus YER016W, strain bim1, active compounds read low 1.03 | locus YER110C, active compounds read low 0.999 | locus YER111C, strain swi4, active compounds read low 1.03 | locus YER155C, strain BEM2 (second series), active compounds read low 0.865 | locus YER155C, strain BEM2, active compounds read low 1 | locus YER167W, strain BCK2, active compounds read low 1.01 | locus YFR010W, strain ubp6, active compounds read low 0.992 | locus YGL078C, strain dbp3, active compounds read low 1 | locus YGL086W, strain mad1, active compounds read low 0.996 | locus YGL167C, strain pmr1, active compounds read low 1.01 | locus YGL173C, strain kem1, active compounds read low 0.991 | locus YGL227W, strain vid30, active compounds read low 1.01 | locus YGL240W, strain doc1, active compounds read low 0.958 | locus YGL248W, strain PDE1, active compounds read low 1.01 | locus YGL253W, strain hxk2, active compounds read low 1.01 | locus YGR078C, strain PAC10, active compounds read low 1 | locus YGR135W, strain pre9, active compounds read low 0.994 | locus YGR229C, strain SMI1, active compounds read low 1.02 | locus YGR252W, strain gcn5, active compounds read low 0.96 | locus YHR013C, strain ard1, active compounds read low 0.96 | locus YHR027C, strain rpn1, active compounds read low 1.01 | locus YHR030C, strain SLT2, active compounds read low 1.01 | locus YHR079C, strain IRE1 (second series), active compounds read low 0.999 | locus YHR079C, strain IRE1, active compounds read low 1.07 | locus YHR094C, strain hxt1, active compounds read low 0.998 | locus YHR129C, strain ARP1, active compounds read low 1 | locus YHR142W, strain chs7, active compounds read low 1.03 | locus YHR200W, strain rpn10, active compounds read low 0.997 | locus YIL066C, strain RNR3, active compounds read low 1.02 | locus YIL073C, strain SPO22, active compounds read low 1.01 | locus YIL125W, strain kgd1, active compounds read low 1 | locus YIR030C, strain dcg1, active compounds read low 0.997 | locus YJL092W, strain hpr5, active compounds read low 1.01 | locus YJL095W, strain BCK1 (second series), active compounds read low 1.01 | locus YJL095W, strain BCK1, active compounds read low 1 and 1.05 | locus YJL115W, strain asf1, active compounds read low 1.04 | locus YJL129C, strain trk1, active compounds read low 1.01 | locus YJL134W, strain LCB3, active compounds read low 1.01 | locus YJL154C, strain vps35, active compounds read low 1.02 | locus YJL164C, strain tpk1, active compounds read low 1 | locus YJL166W, strain qcr8, active compounds read low 0.992 | locus YJL168C, strain set2, active compounds read low 1 | locus YJL187C, strain SWE1 (second series), active compounds read low 1 | locus YJR043C, strain POL32, active compounds read low 0.996 | locus YJR066W, strain TOR1, active compounds read low 0.992 | locus YJR075W, strain HOC1, active compounds read low 1.01 | locus YKL009W, strain mrt4, active compounds read low 0.997 | locus YKL068W, active compounds read low 0.996 | locus YKL085W, strain MDH1 (second series), active compounds read low 0.995 | locus YKL085W, strain MDH1, active compounds read low 0.995 | locus YKL160W, strain elf1, active compounds read low 1.04 | locus YKL190W, strain CNB1, active compounds read low 1.01 | locus YKR001C, strain vps1, active compounds read low 0.999 | locus YKR026C, strain gcn3, active compounds read low 1.03 | locus YKR091W, strain srl3, active compounds read low 1.02 | locus YLL001W, strain dnm1, active compounds read low 1.01 | locus YLL026W, active compounds read low 1.02 | locus YLL041C, strain sdh2, active compounds read low 1.03 | locus YLR027C, strain aat2, active compounds read low 1.01 | locus YLR039C, strain RIC1, active compounds read low 1.01 | locus YLR058C, strain SHM2, active compounds read low 1.01 | locus YLR102C, strain apc9, active compounds read low 0.993 | locus YLR113W, strain HOG1, active compounds read low 1.06 | locus YLR221C, strain rsa3, active compounds read low 0.987 | locus YLR258W, strain gsy2, active compounds read low 1.03 | locus YLR262C, strain YPT6 (second series), active compounds read low 1.02 | locus YLR262C, strain YPT6, active compounds read low 1.06 | locus YLR268W, strain sec22, active compounds read low 0.993 | locus YLR320W, strain mms22, active compounds read low 0.939 | locus YLR330W, strain CHS5, active compounds read low 1.01 | locus YLR342W, strain FKS1 (second series), active compounds read low 0.984 | locus YLR342W, strain FKS1, active compounds read low 1.01 | locus YLR357W, strain rsc2, active compounds read low 1.06 | locus YLR370C, strain arc18, active compounds read low 1.02 | locus YLR371W, strain rom2, active compounds read low 1 | locus YLR384C, strain iki3, active compounds read low 1.01 | locus YLR418C, strain cdc73, active compounds read low 0.98 | locus YML016C, strain PPZ1, active compounds read low 1 | locus YML032C, strain rad52, active compounds read low 0.99 | locus YML120C, strain ndi1, active compounds read low 1.02 | locus YML124C, strain tub3, active compounds read low 1.01 | locus YMR058W, strain fet3, active compounds read low 0.93 | locus YMR078C, strain ctf18, active compounds read low 1 | locus YMR125W, strain sto1, active compounds read low 1.05 | locus YMR129W, active compounds read low 1.02 | locus YMR205C, strain PFK2, active compounds read low 0.983 | locus YMR223W, strain ubp8, active compounds read low 1 | locus YMR231W, strain pep5, active compounds read low 1.01 | locus YMR307W, strain GAS1, active compounds read low 1.01 | locus YNL067W, strain RPL9B, active compounds read low 1 | locus YNL071W, strain lat1, active compounds read low 1.03 | locus YNL128W, strain TEP1, active compounds read low 1.02 | locus YNL153C, strain GIM3, active compounds read low 0.987 | locus YNL183C, strain NPR1, active compounds read low 1 | locus YNL209W, strain ssb2, active compounds read low 1.01 | locus YNL233W, strain BNI4, active compounds read low 1 | locus YNL248C, strain rpa49, active compounds read low 1.03 | locus YNL250W, strain rad50, active compounds read low 0.997 | locus YNL271C, strain bni1, active compounds read low 1.03 | locus YNL298W, strain CLA4, active compounds read low 1.01 | locus YNL307C, strain MCK1, active compounds read low 0.997 | locus YNL322C, strain KRE1 (second series), active compounds read low 1.05 | locus YNR049C, strain mso1, active compounds read low 1.01 | locus YNR052C, strain pop2, active compounds read low 1 | locus YOL006C, strain TOP1, active compounds read low 1.04 | locus YOL012C, strain htz1 1.13 | locus YOL147C, strain pex11, active compounds read low 0.996 | locus YOR001W, strain rrp6, active compounds read low 0.995 | locus YOR061W, strain CKA2, active compounds read low 1.01 | locus YOR069W, strain VPS5, active compounds read low 1 | locus YOR070C, strain gyp1, active compounds read low 1.02 | locus YOR080W, strain dia2, active compounds read low 1.01 | locus YOR083W, strain WHI5, active compounds read low 0.986 | locus YOR106W, strain vam3, active compounds read low 1.05 | locus YOR136W, strain idh2, active compounds read low 0.995 | locus YOR144C, strain elg1, active compounds read low 0.99 | locus YOR184W, strain ser1, active compounds read low 0.992 | locus YOR231W, strain MKK1, active compounds read low 1.05 | locus YOR265W, strain rbl2, active compounds read low 1 | locus YOR270C, strain vph1, active compounds read low 1.05 | locus YOR290C, strain snf2, active compounds read low 1.02 | locus YOR316C, strain cot1, active compounds read low 0.997 | locus YPL051W, strain arl3, active compounds read low 1.01 | locus YPL078C, strain atp4, active compounds read low 1.03 | locus YPL106C, strain sse1, active compounds read low 1.05 | locus YPL240C, strain hsp82, active compounds read low 1.02 | locus YPL241C, strain CIN2, active compounds read low 1.01 | locus YPL256C, strain CLN2, active compounds read low 1.01 | locus YPR119W, strain clb2, active compounds read low 1 | locus YPR141C, strain kar3, active compounds read low 1.01 | locus YPR163C, strain tif3, active compounds read low 1.01 | locus YPR167C, strain met16, active compounds read low 1 | strain wtn01, active compounds read low 1
active: locus YDR392W, strain spt3, active compounds read low 0.737
